SARS PLP yeast: inhibitors of SARS-CoV papain-like protease in yeast; S. cerevisiae expressing SARS-CoV PLpro, growth rescue; Potency, µM (titrated, usually from 32.9 µM), for inactives: top-dose activity, positive = growth rescue, hits mostly activators; 330,000 tested, 0.19% active; calls by dose curve; also: potency is read from the fitted curve at half-maximal effect; 0% is about no effect; nearly all actives have a fitted effect of over 55% in size
NS1 inh: blocks influenza NS1 protein function. 270,000 tested, 0.4% active. AID 2326. Potency, µM (top dose mostly 46.1 µM), for the others: at the highest dose activity, positive = more growth; calls by dose curve; also: potency is read from the fitted curve at half-maximal effect; actives are rising curves; nearly all actives have a fitted effect of over 50% in size
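In this qHTS, NS1 from influenza A is expressed in budding yeast, where it slows growth. Cells are switched from glucose to 2% galactose medium (pH 6.0, -URA), treated with compound, and growth recovery is read at OD600.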
CHX counter: counter-screen for Shiga toxin inhibitors: cycloheximide protein synthesis inhibition; cell reporter, cycloheximide protein synthesis inhibition counterscreen; max response, %; 300,000 tested, 12% active; AID 2314; in the data active = max response mostly above about 13%, no sharp cut-off; inactive = mostly below about 14%; also: read at 38.3 µM for the half of the compounds with a filed dose; 0% is about no effect
Shiga inhibitor: blocks Shiga toxin action in Vero cells; Vero cells, Shiga toxin protein synthesis inhibition reporter; inhibition, % at 38.7 µM; 290,000 tested, 9.2% active; in the data active = inhibition mostly above about 28%, no sharp cut-off; inactive = mostly below about 43%; also: 0% is about no effect
Pf growth 48h: inhibits P. falciparum growth in the first generation, 48 h. P. falciparum luciferase growth in erythrocytes, 48 h. Potency, µM (series often up to 28.7 µM), inactives show at the highest dose activity change, negative = inhibition, hits mostly inhibitors. 310,000 tested, 5.9% active; also: potency is read from the fitted curve at half-maximal effect; % is scaled to controls: 0 for no effect and ±100 for the full control effect
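Parasite viability was followed by luminescence of a genomically integrated firefly luciferase. Cultures held 0.1% parasitemia at 2% hematocrit (final), incubated under 5% CO2 at 37 C.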
Pf growth 96h: P. falciparum growth inhibition at 96 hour, primary screen for plastid delayed-death inhibitors | 320,000 tested, 6.9% active | P. falciparum luciferase reporter growth, 96 h | Potency, µM (top dose mostly 28.7 µM), for the others: at the highest dose activity change, negative = inhibition, usual class: inhibitors | AID 504834; also: potency is read from the fitted curve at half-maximal effect; % is scaled to controls: 0 for no effect and ±100 for the full control effect
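Two-generation exposure (96 h) targets delayed-death phenotype. Reporter parasites carrying integrated firefly luciferase, in red cells at 2% hematocrit and 0.05% parasitemia final, kept at 37 C, 5% CO2; luminescence loss indicates inhibition.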
Active calls of the source: *; ? = inconclusive; nt = no result shown; + = active, no number; [ ] = remark or other dose. In the library only some 21% were active in any assay of this set; here they are far more common. Unless noted, calls follow the shape of the dose curve; as a rule, active = well fitted inhibition curve with a large enough effect; inconclusive = small, poorly fitted or top-dose-only effect, or another doubt; inactive = no such curve, though single readings can be large or run the other way.

SMILES	SARS PLP yeast	NS1 inh	CHX counter	Shiga inhibitor	Pf growth 48h	Pf growth 96h
CN1CCN(c2nc(-c3ccc(Br)cc3)nnc2-c2ccccc2)CC1	-1%	-7%	22*	11	?	-6%
CN(C)c1ccc(N=C/C=C2/N(C)c3ccccc3C2(C)C)cc1	-12%	-16%	62*	78*	-61%	?
CS(=O)(=O)c1ccc([C@H](O)[C@H](CO)NC(=O)C(Cl)Cl)cc1	nt	nt	nt	nt	-18%[12.8 µM]	?
CN1CCN(c2nc(-c3ccccc3)nc(-c3ccccc3)c2C#N)CC1	2%	0%	-3	-4	?	?
COc1cccc(/C=N/N2CCN(c3ccccc3OC)CC2)c1	-4%	6%	49*	+	94%	57%
Cc1ccc(-c2csc(NC(=O)c3ccc(Br)cc3)c2C(=O)O)cc1	-1%	-1%	13	15	nt	4%
O=C(CN1CCC(c2nc3ccccc3s2)CC1)N1CCCCC1	1%	?	16	33	35%	10%
C=CCNC(=O)/C=C/c1c(F)cccc1Cl	-10%	-18%	29*	57*	57%	16%
Cc1nc(CNS(=O)(=O)c2ccc(Br)cc2)cs1	1%	6%	-3	-9	17%	?
COCCNC(=S)N1CCN(c2nc(-c3ccc(Cl)cc3)cs2)CC1	2%	2%	-2	13	30%	?
COCCCNc1oc(COc2ccc(Cl)cc2Cl)nc1C#N	-2%	-71%	1	-7	nt	13µM*
CCN(CC)C(=N)/C(C#N)=N/Nc1ccccc1	0%	-4%	39*	93*	67%	41%
Cc1cc(C(=O)N=Nc2c(O)n(C)c3ccccc23)c(C)o1	1%	13%	27*	-5	126%	161%
CCOC(=O)c1ccc(NC(=S)N2CCN(CCNC3=CC(=O)CC(C)(C)C3)CC2)cc1	4%	nt	8	-6	0.026µM*	-18%
COc1ccc(OC)c(-n2c(C)cc(/C=C3\C(=N)N4N=C(CC(=O)N5CCOCC5)SC4=NC3=O)c2C)c1	-3%	23%	1	-1	?	12µM*
COc1ccccc1N1CCN(C(=O)c2ccc3nc(-c4ccco4)c(-c4ccco4)nc3c2)CC1	15%	14µM*	-3	22	?	nt
CCCCCCCc1nc2nc(C)c(Br)c(=O)n2[nH]1	-1%	1%	-2	5	16%	-10%
Cc1cccc(-n2c(O)c(/C=C/C=Nc3ccccc3)c(=O)[nH]c2=O)c1	0%	4%	-3	-5	0%	2%
Cc1ccc(N(Cc2ccccc2)C(=O)c2ccc(Cl)c(S(=O)(=O)N3CCOCC3)c2)cc1	-3%	nt	nt	nt	13µM*	9.3µM*
Cc1c(Br)cnn1C(C)C(=O)N1CCN(c2ccc(F)cc2)CC1 (stereo unspecified)	-29%	nt	nt	nt	?	?
CCc1nc2nc(C)cc(Nc3cccc(C(F)(F)F)c3)n2n1	-3%	4%	-1	-18	2.1µM*	15%
CC(C)(C)OC(=O)C[C@H]1C/C=C\C[C@H](CC(=O)NCCO)C(=O)NC[C@@H](c2ccccc2)OC1=O	1%	nt	nt	nt	nt	nt
Cc1ccnc(N/N=C/c2ccccc2)n1	3%	2%	28*	57*	79%	-27%
Cc1noc(C)c1NC(=O)Nc1ccc2c(c1)C(=O)N([C@H](C)CO)C[C@H](C)[C@@H](CN(C)C(=O)NC1CCCCC1)O2	1%	nt	nt	nt	nt	nt
COc1ccc(C(=O)/C=C/c2ccc(OCc3ccccc3)cc2)cc1CSCC(=O)O	0%	-1%	1	-6	15%	-13%
SMILES	SARS PLP yeast	NS1 inh	CHX counter	Shiga inhibitor	Pf growth 48h	Pf growth 96h
Cc1cc(/C=C2\C(=N)N3N=C(CC(=O)N4CCOCC4)SC3=NC2=O)c(C)n1Cc1ccccc1	0%	5%	1	21	0%	0%
CCC(=O)N1CCc2cc(S(=O)(=O)CCC(=O)N3CCN(c4ccc(F)cc4)CC3)ccc21	3%	1%	-5	13	-19%	1µM*
Cn1c(=O)c2sccc2n2c(CCCC(=O)N3CCN(c4ccccn4)CC3)nnc12	5%	-11%	2	-3	?	9.3µM*
COc1ccc(-c2nc(N)c(C#N)c(-c3cccnc3)c2C)cc1	0%	-31%	-4	-11	?	?
O=C(COC(=O)c1cc([N+](=O)[O-])ccc1N1CCOCC1)Nc1ccc(Cl)cn1	-8%	-27%	-4	-12	-13%	?
CC1CCN(C(=O)COC(=O)c2cc(Cl)c3c(c2)OCO3)CC1	11%	nt	nt	nt	191%	223%
COc1ccccc1Nc1ncccc1C(=O)O	9%	-13%	-1	17	11%	9.3µM*
COCCN(Cc1ccccc1)C(=O)C1CCN(S(=O)(=O)c2ccc(OC)c(OC)c2)CC1	-3%	nt	nt	nt	?	?
O=C(CN(C(=O)CNS(=O)(=O)c1ccccc1)c1ccc(F)cc1)NCc1ccco1	-1%	4%	2	-4	5%	-18%
O=C(NCSC1=NCCS1)c1ccccc1	5%	5%	-2	-14	4%	?
COc1cc(C)c(Cl)cc1S(=O)(=O)N1CCSC1	-5%	-1%	-1	-5	-3%	12µM*
CCOc1ccc(N(CC(=O)N2CCN(c3ccccc3OC)CC2)S(=O)(=O)c2ccc(F)cc2)cc1	1%	-14%	2	2	?	0.93µM*
O=C(Nc1cccc(-c2cnc3ccccc3n2)c1)C1CC(=O)N(c2ccccc2)C1 (stereo unspecified)	7%	8%	18	25	3%	14%
O=C(CN1CCN(CC(=O)Nc2ccccc2Cc2ccccc2)CC1)Nc1ccccc1Cl	-1%	1%	-3	-3	?	13µM*
Cc1noc(C)c1NC(=O)N(C)C[C@H]1Oc2ccc(NC(=O)Cc3ccccc3)cc2C(=O)N([C@H](C)CO)C[C@@H]1C	-3%	nt	nt	nt	nt	nt
CN1/C(=C\C=C2/C(=O)Oc3ccccc3C2=O)C(C)(C)c2ccccc21	8%	0%	39*	40*	12µM*	?
CCOC(=O)Cn1c(=O)oc2cc(S(=O)(=O)N3CCCC(C(=O)OCC)C3)ccc21 (stereo unspecified)	-1%	-3%	-1	-20	nt	10µM*
N#CC(C#N)=CNCCN1CCN(C=C(C#N)C#N)CC1	nt	3%	nt	nt	nt	nt
O=C(O)c1cc2c(ccc3ccccc32)o1	-3%	-120%	14	5	?	-1%
CC1CC(C)CN(C(=O)C(C)N(C)CC(=O)Nc2ccccc2Cl)C1 (stereo unspecified)	1%	nt	-2	-20	-28%	-39%
COc1ccc(C2CC(c3cccs3)=NN2C(=O)CSC2=NN3CCCC(=O)N=C3S2)cc1 (stereo unspecified)	1%	19%	-2	-8	10µM*	2.6µM*
COc1ccc(N(CC(=O)NC2CCCCC2)C(=O)c2snc(C(N)=O)c2N)cc1	-1%	16%	-4	17	-15%	-36%
Fc1ccccc1CN1CCCN(C(=S)Nc2cccc(Cl)c2)C1	1%	nt	-4	15	9.3µM*	-29%
CC(=O)N1C=Cc2c(c(C)c3c([nH]c4ccccc43)c2C)C1	-9%	-44%	17*	25	1.9µM*	-7%
COc1ccc(-c2cc(C(=O)N3CCN(C(=O)c4ccccc4F)CC3)[nH]n2)cc1	nt	3%	2	-12	?	?
Cc1cnc(C(=O)OCC(=O)N(Cc2ccccc2)C(C)(C)C)cn1	-1%	nt	nt	nt	nt	nt
